Source: PubChem (National Center for Advancing Translational Sciences (NCATS))
Hits are enriched below; roughly 19% of the tested compounds scored in any of these assays.
DT40 TDP1 CPT: qHTS for Inhibitors of human tyrosyl-DNA phosphodiesterase 1 (TDP1): qHTS in cells in presence of CPT; chicken DT40 Tdp1-/-;hTDP1 cells + 20 nM CPT, ATP luminescence, 48 h; Potency, µM (doses to about 46.2 µM), most hits filed as inhibitors; AID 686979, 2013; 12% of 420,000 active; further: nearly all actives have a fitted effect of over 55% in size
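Chicken DT40 Tdp1-/- cells stably complemented with human TDP1 were seeded at 400 cells/well in medium containing 20 nM camptothecin, exposed to pin-transferred compounds, and grown at 37 °C for at least 48 hr. Viability was read as ATP luminescence.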
HT1080 IDH1KD tx: qHTS for induction of synthetic lethality in tumor cells producing 2HG: qHTS for the HT-1080-IDH1KD cell line; Potency, µM (highest dose often 46.1 µM), most hits filed as cytotoxic; HT-1080 IDH1 knockdown viability, ATP luminescence, 48 h; AID 686971, 2013; 2% of 360,000 active
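% activity derives from luminescence (CellTiter-Glo), normalised to DMSO and no-cell wells. HT-1080-IDH1KD cells, 750/well, had 48 h compound exposure at 37 °C.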
uPA surface inh: qHTS for Inhibitors of Cell Surface uPA Generation. cell surface uPA generation assay, qHTS. Potency, µM (doses to about 38.3 µM), hits mostly inhibitors. 0.31% of 330,000 active; active means well fitted inhibition curve with a large enough effect; inconclusive means small, poorly fitted or top-dose-only effect; inactive means no such curve, though single readings can be large or run the other way; tested in mouse RAW 264.7 cells; further: nearly all actives have a fitted effect of over 55% in size
TDP1 cell noCPT: qHTS for Inhibitors of human tyrosyl-DNA phosphodiesterase 1 (TDP1): qHTS in cells in absence of CPT. DT40 Tdp1-/- hTDP1 cells, no CPT, ATP luminescence, 48 h. Potency, µM (doses to about 46.2 µM), actives largely listed as inhibitors. 15% of 420,000 active. AID 686978, 2013; further: nearly all actives have a fitted effect of over 55% in size
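No-CPT arm: Tdp1-/-;hTDP1 DT40 cells (400/well) plus compounds, incubated ≥48 hr at 37 °C. Readout CellTiter-Glo luminescence.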
HT1080-NT tox: qHTS for induction of synthetic lethality in tumor cells producing 2HG: qHTS for the HT-1080-NT fibrosarcoma cell line; HT-1080-NT fibrosarcoma viability, CellTiter-Glo ATP luminescence, 48 h; Potency, µM (series often up to 46.1 µM), usual class: cytotoxic; 1.6% of 360,000 active; AID 686970, 2013;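 further: NT is the 2HG producing partner of a matched IDH1 knockdown line; nearly all actives have a fitted effect of over 55% in size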
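Toxicity toward the 2HG-producing NT line was scored as %Activity, normalised to DMSO and no-cell wells, from CellTiter-Glo luminescence after 48 hours' treatment.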
IL-1B inflam inh: qHTS for Inhibitors of Inflammasome Signaling: IL-1-beta AlphaLISA Primary Screen. THP-1 LPS/ATP IL-1B secretion, AlphaLISA, 16 h; stronger effect = lower value. activity change, % at 57.5 µM. 4.7% of 360,000 active; in the data active means activity change below about -50%; inconclusive means mostly about -30% to -49%
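Secreted IL-1B measured by AlphaLISA bead assay after 16 h compound exposure of THP-1 cells; compounds (final up to 57.5 uM) added 1 h before LPS (250 ng/mL) and ATP (1.25 mM) stimulation; lower signal means less secretion.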
Large screens that a line does not name were inactive. Unless noted, the call rests on the fitted dose curve; in most records, active means well fitted curve in the direction sought with a large enough effect; inconclusive means small, poorly fitted or top-dose-only effect, or another doubt; inactive means no such curve, though single readings can be large; an effect the other way counts as inactive or inconclusive.

CCOC(=O)c1ccc(NC(=O)c2nn(CC)cc2Br)cc1	none
CCn1cc(CNC(=O)c2cc(-c3ccc(C)c(C)c3)nc3ccccc23)c(C)n1	DT40 TDP1 CPT 15µM, TDP1 cell noCPT 16µM (no result: HT1080 IDH1KD tx, uPA surface inh, HT1080-NT tox, IL-1B inflam inh)
CCCC1NC(=O)c2cc3ccccc3cc2-n2c1nc1ccc(F)cc1c2=O (configuration not stated)	DT40 TDP1 CPT inconclusive, TDP1 cell noCPT 20.6µM (no result: uPA surface inh)
O=C(NC1CCCCC1)C1c2ccccc2OCC(=O)N1Cc1ccco1 (configuration not stated)	HT1080 IDH1KD tx inconclusive (no result: uPA surface inh)
CC(C)(C)OC(=O)[C@H](Cc1ccccc1)NC(=O)c1nc[nH]c1C(=O)N[C@@H](Cc1ccccc1)C(=O)OC(C)(C)C	DT40 TDP1 CPT 14.6µM, HT1080 IDH1KD tx inconclusive, uPA surface inh inconclusive, TDP1 cell noCPT 18.4µM
COc1cc(=O)n2c(c1C(=O)NCc1nccs1)CCN(Cc1ccccc1F)CC2	none (no result: HT1080 IDH1KD tx, uPA surface inh, HT1080-NT tox, IL-1B inflam inh)
CCOC(=O)c1c(NC(=O)C(C)OC(=O)C2=COCCO2)sc2c1CCCC2 (configuration not stated)	DT40 TDP1 CPT inconclusive, TDP1 cell noCPT inconclusive
COCCN(C(=O)C1CC(=O)N(Cc2ccccc2)C1)c1nc(-c2ccc([N+](=O)[O-])cc2)cs1 (configuration not stated)	DT40 TDP1 CPT 16µM, uPA surface inh inconclusive, TDP1 cell noCPT 21µM
Cc1ccc(C)c(Oc2cc(NN3CCCCC3)c([N+](=O)[O-])cc2[N+](=O)[O-])c1	DT40 TDP1 CPT inconclusive
Cc1ccccc1OCC(=O)Nc1sc2c(c1C(=O)OC(C)C)CCCC2	none (no result: HT1080 IDH1KD tx, uPA surface inh, HT1080-NT tox, IL-1B inflam inh)
O=C(NCCCN1CCOCC1)C(=O)N/N=C/c1c2ccccc2cc2ccccc12	DT40 TDP1 CPT inconclusive, HT1080 IDH1KD tx inconclusive, TDP1 cell noCPT 20.6µM, HT1080-NT tox inconclusive
CC(=O)Nc1ccc(Sc2ncccc2C(=O)Nc2cc(Cl)cc(Cl)c2)cn1	DT40 TDP1 CPT inconclusive, TDP1 cell noCPT inconclusive
C/C(=N\Nc1ncc(Cl)cc1Cl)c1ccc(C#N)cc1	none
NC1=NC(c2cccc(Cl)c2)n2c(nc3ccccc32)N1 (configuration not stated)	none (no result: HT1080 IDH1KD tx, uPA surface inh, HT1080-NT tox, IL-1B inflam inh)
COc1ccc(Nc2ncnc3c2cnn3-c2ccccc2)cc1OC	DT40 TDP1 CPT inconclusive
COc1ccc(CC(=O)Nc2nc(-c3ccc(F)c(F)c3)cs2)cc1	DT40 TDP1 CPT 21µM, HT1080 IDH1KD tx inconclusive, TDP1 cell noCPT 16µM, HT1080-NT tox 18µM, IL-1B inflam inh -85
O=C(O)Cc1c[nH]c2ccccc12	none
Cc1cc(C(=O)CSc2nnc(-c3ccco3)o2)c(C)n1CC1COc2ccccc2O1 (configuration not stated)	DT40 TDP1 CPT 16µM, TDP1 cell noCPT 21µM, IL-1B inflam inh inconclusive
Fc1ccc(/C=N/NC(=S)Nc2ccc(Cl)cc2)cc1F	DT40 TDP1 CPT inconclusive, TDP1 cell noCPT 23µM
Cc1c(Cl)cccc1-n1ncc(C(=O)NC2CCCC2)c1C1CCN(C(=O)OC(C)(C)C)CC1	DT40 TDP1 CPT inconclusive, TDP1 cell noCPT 21µM (no result: HT1080 IDH1KD tx, uPA surface inh, HT1080-NT tox, IL-1B inflam inh)
Cc1nc(C)c(C(=O)NCc2nc(-c3cccc(NC(=O)c4ccccn4)c3)oc2C)s1	DT40 TDP1 CPT 3.3µM, TDP1 cell noCPT 2.9µM (no result: HT1080 IDH1KD tx, uPA surface inh, HT1080-NT tox, IL-1B inflam inh)
Cc1nc(NCCc2ccccc2)c2oc3ccccc3c2n1	DT40 TDP1 CPT 8.2µM, HT1080 IDH1KD tx inconclusive, TDP1 cell noCPT 9.2µM
CN(CC(=O)Nc1cccc(F)c1)C(=O)CCNC(=O)c1ccco1	none
CCc1nc2c(OCCC3CCCCC3)cccn2c1N(C)C(=O)c1ccncc1	DT40 TDP1 CPT 16µM, TDP1 cell noCPT 15µM (no result: uPA surface inh)
Cn1c2ccccc2c2cnn(CC(=O)Nc3ccccc3F)c(=O)c21	TDP1 cell noCPT inconclusive (no result: HT1080 IDH1KD tx, uPA surface inh, HT1080-NT tox, IL-1B inflam inh)
O=C(O)c1ccc(N2C(=O)CC(N3CCN(c4cccc(Cl)c4)CC3)C2=O)cc1 (configuration not stated)	TDP1 cell noCPT 3.3µM
COc1ccc(C=O)c2[nH]c3c(Cl)ncnc3c12	TDP1 cell noCPT inconclusive, IL-1B inflam inh inconclusive
CCn1c(SCC(=O)N2CCCC2)nc2c(c1=O)SC(C)C2 (configuration not stated)	none
Nc1nc(Nc2ccccc2)nc(NC2CCCCC2)c1[N+](=O)[O-]	DT40 TDP1 CPT 13µM, HT1080 IDH1KD tx inconclusive, TDP1 cell noCPT inconclusive, HT1080-NT tox inconclusive, IL-1B inflam inh -88
CC(C)(C)OC(=O)N1CCN(C(=O)c2[nH]cnc2C(=O)Nc2ccccc2F)CC1	TDP1 cell noCPT inconclusive (no result: uPA surface inh)
Cc1ccnn1-c1ccc(C(=O)OCC(=O)Nc2ccc(F)cc2)cc1	none
Cc1ccc(OCc2ccc(C(=O)NN)o2)cc1C	none
O=C1CCCN2N=C(SCC(=O)Nc3ccc(F)cc3F)SC2=N1	DT40 TDP1 CPT inconclusive, TDP1 cell noCPT inconclusive
COc1ccc(/C=C/C(O)=C2/C(=O)NC3(C)CC2c2ccccc2O3)c(OC)c1OC (configuration not stated)	DT40 TDP1 CPT 8.2µM, HT1080 IDH1KD tx inconclusive, uPA surface inh inconclusive, TDP1 cell noCPT 7.3µM, HT1080-NT tox inconclusive
CCOC(=O)c1cnc2c(ccc3ccccc32)c1NCCCN(C)C	DT40 TDP1 CPT inconclusive, HT1080 IDH1KD tx 21µM, TDP1 cell noCPT inconclusive, HT1080-NT tox inconclusive (no result: IL-1B inflam inh)
COc1cc(OC)c(OC)cc1CN1CCC(n2cc(C(=O)N3CCCCC3)nn2)CC1	none (no result: HT1080 IDH1KD tx, uPA surface inh, HT1080-NT tox, IL-1B inflam inh)
Cn1c(=O)c2c(nc(N3CCc4ccccc4C3)n2Cc2ccccc2F)n(C)c1=O	DT40 TDP1 CPT 13µM, TDP1 cell noCPT 16µM
C=CCOc1ccc(C2/C(=C(\O)c3ccc4c(c3)OCCO4)C(=O)C(=O)N2CCCN2CCOCC2)cc1 (configuration not stated)	none
COc1ccc(Cl)cc1N1C(=O)/C(=C\c2sccc2C)N=C1SCC(=O)NC1CC1	DT40 TDP1 CPT 16µM, TDP1 cell noCPT 16µM, HT1080-NT tox inconclusive, IL-1B inflam inh inconclusive (no result: uPA surface inh)
CC1=C(C(=O)OC2CCCCC2)C(c2ccc(C)o2)C2=C(CC(C)(C)CC2=O)N1 (configuration not stated)	DT40 TDP1 CPT 18µM, TDP1 cell noCPT inconclusive
COc1ccc(Nc2c3c(nc4c(-c5ccccc5)c(C)nn24)CCC3)cc1	none
Cc1ccc(C(=O)NCC(=O)OCc2cc(=O)n3ccsc3n2)cc1	none (no result: HT1080 IDH1KD tx, uPA surface inh, HT1080-NT tox, IL-1B inflam inh)
CN(C)c1ncc2nc(-c3cccs3)c(=O)n(CCC#N)c2n1	none (no result: HT1080 IDH1KD tx, uPA surface inh, HT1080-NT tox, IL-1B inflam inh)
